Consider 40 compounds from PubChem BioAssay (Tox21).

Records with an inconclusive call do not appear. Activity calls are given as the source filed them. The call rests on the fitted dose curve; in most records, active means well fitted activation curve with a large enough effect in the repeat runs; inconclusive means weak or mixed curves; inactive means flat fitted curve, though single readings scatter.
On the % scale 0 is the no-effect control and ±100 the full control effect; potency means the concentration at half of the fitted maximal effect.

A short description of this assay: A CellTox Green Cytotoxicity Assay to monitor cytotoxicity in HepG2 cells - 32 hour (AID 1224883). Further: nearly all actives have a fitted effect of over 50% in size. To be noted: CellTox Green fluorescence; series mostly up to 76.8 µM; cytotoxicity increase: at the top concentration. The text has this:
National Center for Advancing Translational Sciences [NCATS]
NIH Chemical Genomics Center [NCGC]
U.S. Environmental Protection Agency [EPA]
National Institutes of Environmental Health Sciences [NIEHS]
National Toxicology Program [NTP]
Cell-based models are critical for drug discovery. Determining the natural cytotoxic effects resulting from test compounds is an essential research activity. A CellTox Green Cytotoxicity Assay to monitor cytotoxicity in real time of continues cell culture during 40 hours of the compound treatment was used to screen Tox21 10K library compounds in HepG2 cells. CellTox Green Cytotoxicity Assay is a nonlytic, homogeneous, biofluorescent method to measure cytotoxicity in cell culture after experimental manipulation. The assay system uses a proprietary asymmetric cyanine dye that is excluded from viable cells but preferentially stains the dead cell's DNA. […] Viable cells produce no appreciable increases in fluorescence. Therefore, the fluorescence signal produced by the binding interaction with dead cell DNA is proportional to cytotoxicity.
The mixture of HepG2 cell suspension and reagents were dispensed at 600cells/6 ul/well in 1536-well tissue culture treated black solid bottom plates using a Multidrop dispenser. After the assay plates were incubated at a 37 C/5% CO2 incubator for 5 hours, 23 nL of compounds dissolved in DMSO, positive and negative controls was transferred to the assay plate by a pintool work station. The plates were incubated at 37 C for 40 hours. The fluorescence intensity were measured at 0h, 8h, 16h, 24h, 32h and 40h time points using ViewLux plate reader during compound treatment.
As to `Cc1ccccc1N1CCN(CCc2nnc3n2CCCC3)CC1`, the “cytotoxicity increase” value is -2.71% [at 35.3 µM] (inactive).
Take `COC(=O)CCC(=O)O`: the “cytotoxicity increase” value is 13.7% (inactive).
Same read-out and setting: with `COc1ccc(NS(=O)(=O)c2ccc(N)cc2)nn1` the figure was -9.45% [at 35.3 µM] (inactive); with `O=C(O)/C=C/c1ccccc1`, -0.352% (inactive); with `CC(=O)Nc1ncc([N+](=O)[O-])s1`, 6.39% [at 35.3 µM] (inactive).
Still for that read-out and setting: with `O=C(COCCOCCOCC(=O)Nc1c(I)cc(I)c(C(=O)O)c1I)Nc1c(I)cc(I)c(C(=O)O)c1I` the figure was -5.36% [at 35.3 µM] (inactive); with `C1=C\CC/C=C\CC/1`, 6.55% (inactive); with `c1ccccc1`, -14% (inactive).
With `CC(C)(CO)[C@@H](O)C(=O)NCCCO`, the “cytotoxicity increase” value was -7.15% [at 35.3 µM] (inactive).
For the compound `CCCCCC(=O)OCC`, the “cytotoxicity increase” value is -2.57% (inactive).
Turning to `CO/N=C(/C(=O)N[C@@H]1C(=O)N2C(C(=O)O)=C(Cn3nnc(C)n3)CS[C@H]12)c1csc(N)n1`, the “cytotoxicity increase” value is -12.5% [at 35.3 µM] (inactive).
As to `NCCc1ccn[nH]1`, the “cytotoxicity increase” value is -8.24% [at 35.3 µM] (inactive).
Same read-out and setting: with `CC(=O)OC[C@H]1O[C@@H](OC(C)=O)[C@H](OC(C)=O)[C@@H]1OC(C)=O` the figure was -2.07% [at 35.3 µM] (inactive); with `CCCCCCCC/C=C\CCCCCCCC(=O)OC[C@@H](O)[C@H]1OC[C@H](O)[C@H]1O`, -0.157% (inactive); with `Cc1nc2ccccc2c(=O)o1`, -4.43% (inactive).
For the compound `C=CCOc1c(Br)cc(C(C)(C)c2cc(Br)c(OCC=C)c(Br)c2)cc1Br`, the “cytotoxicity increase” value is -10.3% [at 35.3 µM] (inactive).
Still for that read-out and setting: the figure for `CCCCOC(=O)C(=O)OCCCC` is 4.9% (inactive); for `CCc1nccnc1C` it is 0.211% (inactive).
On the same count and under the same terms, with `NC(=O)NC(=O)Cc1ccccc1` the figure was -4.12% [at 35.3 µM] (inactive); with `CCC(C)N` (stereo not given), -18.9% (inactive).
Consider `COc1ccc(OC)c(NC(=O)CC(C)=O)c1`, for which the “cytotoxicity increase” value is -10.8% (inactive).
For the compound `Cc1ccccc1OCC1CO1` (stereo not given), the “cytotoxicity increase” value was 9.23% (inactive).
For `N#CCCOCCOCCC#N`, the “cytotoxicity increase” value is -4.51% (inactive).
With `CCCCCCCCCCCCCCCCCCN(C)C`, the “cytotoxicity increase” value is -7.64% [at 35.3 µM] (inactive).
The same measure, in the same setting: with `CCOc1ccc(NC(=O)OC(C)C)cc1OCC` the figure was 17.1% (inactive); with `CC(=O)c1ccc2c(c1)CCCC2`, -0.181% (inactive); with `CC(C)SCc1ccco1`, -6.84% [at 35.3 µM] (inactive).
As to `O=[Si]=O`, the “cytotoxicity increase” value is -20.2% (inactive).
`O=C(c1ccc2c(c1)C(=O)OC2=O)c1ccc2c(c1)C(=O)OC2=O`: the “cytotoxicity increase” value was 0.672% (inactive).
For `FC(F)(F)/C(=N\OCC1OCCO1)c1ccc(Cl)cc1`, the “cytotoxicity increase” value was 8.17% (inactive).
Regarding `O=C(/C=C/c1ccccc1)NCCO`, the Potency was 8.49 µM (active).
Take `CCN(Cc1cccc(S(=O)(=O)O)c1)c1ccccc1`: the “cytotoxicity increase” value is -14% (inactive).
The same measure, in the same setting: with `O=C1NC2NC(=O)NC2N1` (stereo not given) the figure was -11.3% (inactive).
On the same count and under the same terms, the figure for `O=c1[nH]c(=O)c2[nH]c(=O)[nH]c2[nH]1` is -0.415% [at 6.97 µM] (inactive); for `CC(=O)Nc1ccc(C)cc1` it is 0.0424% (inactive).
Same read-out and setting: with `COc1ccc(N=Nc2cc(C)c(N=Nc3ccc(S(=O)(=O)O)cc3)cc2OC)cc1` the figure was -24.9% (inactive).
With `O=C1CC[C@H](C(=O)N2CCCCC2)N1`, the “cytotoxicity increase” value is 4.96% [at 35.3 µM] (inactive).
The same measure, in the same setting: the figure for `CCN1CN(CC)CN(CC)C1` is 1.56% (inactive); for `O=C(Oc1ccccc1C(=O)O)c1ccccc1O` it is 0.667% [at 35.3 µM] (inactive); for `NC(=O)NNC(N)=O` it is -19.4% (inactive).
